{"source": "PubChem BioAssay (NCI)", "note": "This is part of a sample that, as a whole, favours compounds with a hit. Of some 83,000 tested, about 20% had one in any assay.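 Each cell line was grown in a 96-well plate and treated with one concentration of compound for 48 hours. Values below 10 were considered active.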 Unmarked numbers belong to inactive results. Activity calls are given as the source filed them.", "data": [{"system": "KM12 colon", "assay": "NCI-60 one-dose screen, 48 h (100 = growth as untreated, 0 = no growth, -100 = all killed)", "conditions": "10 µM", "values": [{"smiles": "COC[C@@H](CC(C)C)N=C1N/C(=C\\c2ccc3ncsc3c2)C(=O)N1C", "growth": "9.52% (active)"}, {"smiles": "COc1ccccc1[C@H]1C(C(=O)c2ccc(O)cc2)C2(N[C@@H]1c1ccccc1)C(=O)Nc1ccc(Br)cc12", "note": "(some centres not stated)", "growth": "14.3%"}, {"smiles": "COc1ccc(C(=O)Nc2ccc(-c3ccc4c(c3)NC(=O)/C4=C\\c3ccc[nH]3)cc2)cc1", "growth": "1.95% (active)"}, {"smiles": "O=C(Nc1ccncc1)c1ccc(-n2c(=O)[nH]c3ccccc3c2=O)cc1", "growth": "110%"}, {"smiles": "O=C(NO)c1ccc(-c2nc3ccc4[nH]ncc4c3c3c2CCCC3)cc1", "growth": "-28.3% (active)"}]}, {"system": "MDA-MB-468 breast", "assay": "NCI-60 one-dose screen, 48 h (100 = growth as untreated, 0 = no growth, -100 = all killed)", "conditions": "10 µM", "values": [{"smiles": "O=S(=O)(c1ccc(Cl)cc1)c1nc(-c2ccccc2)oc1S(=O)(=O)c1ccc(Cl)cc1", "growth": "76%"}, {"smiles": "O=[N+]([O-])c1ccc(-c2nc(-c3ccccc3)c(-c3ccccc3)n2-c2ccc(S(=O)(=O)Nc3ncccn3)cc2)cc1", "growth": "40%"}, {"smiles": "Cc1cc(C(F)(F)F)ccc1C(=O)Nc1sc2c(c1C#N)CCC(=O)C2", "growth": "-44.4% (active)"}, {"smiles": "Cc1ccn2c(C(=O)c3ccccc3)cc(-c3cc(-c4ccc(N(C)C)cc4)c(C#N)c(N)n3)c2c1", "growth": "50.7%"}, {"smiles": "COc1ccc2ncc(C#Cc3cncc(C(=O)Nc4ccc(CN5CCN(C)CC5)c(C(F)(F)F)c4)c3)n2n1", "growth": "-91.1% (active)"}, {"smiles": "CN1CCN(Cc2ccc(C(=O)Nc3cccc(Nc4ccc5cc(O)ccc5n4)c3)cc2C(F)(F)F)CC1", "growth": "-89.4% (active)"}, {"smiles": "O=C(c1ccc(Cl)cc1)C1[C@H](c2ccccc2Br)[C@@H](c2ccccc2)NC12C(=O)Nc1ccc(Cl)cc12", "note": "(some centres not stated)", "growth": "-40.2% (active)"}, {"smiles": "N#Cc1c(Cl)nc(SCc2ccc(F)cc2)nc1-c1ccc(F)cc1", "growth": "112%"}, {"smiles": "CC1=N/C(=C\\c2ccc(N(C)C)cc2)C(=O)N1CCc1ccc(S(N)(=O)=O)cc1", "growth": "110%"}, {"smiles": "CC1(C)CC[C@]2(C(=O)O)CC[C@]3(C)C(=CC[C@@H]4[C@@]5(C)C/C(=C/c6ccncc6)[C@H](O)C(C)(C)[C@@H]5CC[C@]43C)[C@@H]2C1", "growth": "5.27% (active)"}, {"smiles": "Cc1ccc(/C=C/C(=O)c2ccc(NC(=O)CSc3nnc(-c4c[nH]c5ccccc45)n3-c3ccccc3)cc2)c(C)c1", "growth": "22%"}, {"smiles": "COC1=C[C@]23CCC(=O)N2CCc2cc4c(cc2[C@@H]3[C@@H]1OC(=O)CCCC(C)C)OCO4", "growth": "6.02% (active)"}, {"smiles": "COC(=O)c1c(C(=O)OC)c2n(c1C)[C@@H]([C@@H](C)[C@H]1CC[C@H]3[C@@H]4CCC5=CC(=O)CC[C@]5(C)[C@H]4CC[C@]13C)SC2", "growth": "11.2%"}, {"smiles": "O=C(CNc1nc(-c2ccccc2)cs1)Nc1cccc([N+](=O)[O-])c1", "growth": "-90.6% (active)"}, {"smiles": "CN(C(=O)c1ccc(C(C)(C)C)cc1)c1sc2c(c1C#N)CCC(=O)C2", "growth": "-41.4% (active)"}, {"smiles": "Cc1cc(C)nc(NS(=O)(=O)c2ccc(N/C(N)=N/c3nccc(-c4ccccc4)n3)cc2)n1", "growth": "64.2%"}, {"smiles": "O=C(NO)c1ccc(Cn2ccc3c(Nc4ccccc4)ncnc32)cc1", "growth": "-5.25% (active)"}, {"smiles": "Cc1noc2c(Cc3ccccc3)nn(CC(=O)N/N=C/c3ccc(Br)cc3)c(=O)c12", "growth": "78.1%"}, {"smiles": "N#Cc1c(-c2ccc(F)cc2)nc(SCc2ccc([N+](=O)[O-])cc2)nc1N1CCOCC1", "growth": "50.6%"}, {"smiles": "COc1ccc(-c2ccc(/C=N/NC(=O)c3[nH]c4ccc(Br)cc4c3-c3ccccc3)s2)cc1", "growth": "76.6%"}, {"smiles": "CC1(c2ccccc2)NC(=O)N(CC(=O)Nc2ccc(C(=O)/C=C/c3ccc(Cl)cc3)cc2)C1=O", "note": "(configuration not stated)", "growth": "-9.47% (active)"}, {"smiles": "O=c1[nH]c2ccccc2cc1CSc1ccc(Nc2nccc(-c3ccc4ccccc4c3)n2)cc1", "growth": "-3.76% (active)"}, {"smiles": "COC(=O)CC1CC1C1Cc2c(nc(N(C)S(C)(=O)=O)nc2C(C)C)-c2ccc(F)cc21", "note": "(configuration not stated)", "growth": "74.9%"}, {"smiles": "COc1ccc(CN2[C@H](C(=O)NCCCCCCC(=O)NO)Cc3c([nH]c4ccccc34)[C@H]2C2CC2)cc1", "growth": "4.06% (active)"}, {"smiles": "O=C(CSc1nnc(-c2c[nH]c3ccccc23)n1-c1ccccc1)Nc1ccc(C(=O)/C=C/c2cccc([N+](=O)[O-])c2)cc1", "growth": "75.4%"}, {"smiles": "Cc1ccc(NCC(=O)Nn2c(COc3ccccc3)nc3ccccc3c2=O)cc1", "growth": "80.1%"}, {"smiles": "C/C(=C\\CC/C=C(\\C)CC/C=C(\\C)CC[C@@H](O)C(C)(C)O)CC/C=C(\\C)CC[C@@H](O)C(C)(C)O", "growth": "0.844% (active)"}]}]}
